# Reference: PubChem BioAssay (NCATS)
# Inconclusive results are not listed. Entries that show only a call come without a potency. The source made the active and inactive calls. Calls follow the shape of the dose curve; as a rule, active = well fitted curve in the direction sought with a large enough effect; inconclusive = small, poorly fitted or top-dose-only effect, or another doubt; inactive = no such curve, though single readings can be large; an effect the other way counts as inactive or inconclusive.
# What was measured:
# [1] = target: N-terminal Xaa-Pro-Lys N-methyltransferase 1 (Homo sapiens) (UniProt Q9BV86); assay: qHTS Assay for Inhibitors of N-terminal methyltransferase 1 (NTMT1): LOPAC validation of the NTMT1 SAHH-coupled ThioGlo3 Assay (AID 1347143);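 also: SAH from peptide methylation measured as thiol fluorescence via SAHH coupling and ThioGlo3; nearly all actives have a fitted effect of over 70% in size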; also: potency is read from the fitted curve at half-maximal effect
# Sequence of N-terminal Xaa-Pro-Lys N-methyltransferase 1 (Homo sapiens) (Q9BV86 whole entry, looked up): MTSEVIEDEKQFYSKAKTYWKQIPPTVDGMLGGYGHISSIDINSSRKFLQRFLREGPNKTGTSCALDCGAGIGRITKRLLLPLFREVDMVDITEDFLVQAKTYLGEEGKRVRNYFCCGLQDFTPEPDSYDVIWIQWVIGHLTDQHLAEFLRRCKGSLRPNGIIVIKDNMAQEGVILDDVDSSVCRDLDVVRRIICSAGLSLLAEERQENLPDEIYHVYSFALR
# How it was run: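 NTMT1 125nM + cpds (various conc.), 1 min RT; add SAM 100uM/SAHH 10uM/ThioGlo3 15uM (addition mix). SAHH-coupled thiol detection, Ex340/Em450, t0 and 30 min RT; signal normalized to background. LOPAC 1280-cpd pilot.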
# [2] = tested on: Zika virus NS2B-NS3 protease (unlinked); assay: Optimization of GU AMC qHTS for Zika virus inhibitors: Unlinked NS2B-NS3 protease assay (AID 1347151); also: nearly all actives have a fitted effect of over 80% in size; also: potency is read from the fitted curve at half-maximal effect
# How it was run: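 Noncovalent NS2B hydrophilic domain–NS3 protease complex (25 nM final) in 10 mM Tris-HCl pH 8.0, 0.01% Tween 20; AMC substrate, room temperature 15 min (~20% conversion); fluorescence change normalized, 4-parameter Hill fit.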
# Furin (Homo sapiens) = Furin (Homo sapiens) (UniProt P09958); assay: Furin counterscreen qHTS for Zika virus inhibitors (AID 1347149);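 also: purified recombinant full-length human furin enzyme at 5 nM; fluorescence gain from furin cutting a BOC-RVRR-AMC peptide substrate over 15 min; top concentration of the series differs between compounds; nearly all actives have a fitted effect of over 70% in size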
# Sequence of Furin (Homo sapiens) (P09958 whole entry, looked up): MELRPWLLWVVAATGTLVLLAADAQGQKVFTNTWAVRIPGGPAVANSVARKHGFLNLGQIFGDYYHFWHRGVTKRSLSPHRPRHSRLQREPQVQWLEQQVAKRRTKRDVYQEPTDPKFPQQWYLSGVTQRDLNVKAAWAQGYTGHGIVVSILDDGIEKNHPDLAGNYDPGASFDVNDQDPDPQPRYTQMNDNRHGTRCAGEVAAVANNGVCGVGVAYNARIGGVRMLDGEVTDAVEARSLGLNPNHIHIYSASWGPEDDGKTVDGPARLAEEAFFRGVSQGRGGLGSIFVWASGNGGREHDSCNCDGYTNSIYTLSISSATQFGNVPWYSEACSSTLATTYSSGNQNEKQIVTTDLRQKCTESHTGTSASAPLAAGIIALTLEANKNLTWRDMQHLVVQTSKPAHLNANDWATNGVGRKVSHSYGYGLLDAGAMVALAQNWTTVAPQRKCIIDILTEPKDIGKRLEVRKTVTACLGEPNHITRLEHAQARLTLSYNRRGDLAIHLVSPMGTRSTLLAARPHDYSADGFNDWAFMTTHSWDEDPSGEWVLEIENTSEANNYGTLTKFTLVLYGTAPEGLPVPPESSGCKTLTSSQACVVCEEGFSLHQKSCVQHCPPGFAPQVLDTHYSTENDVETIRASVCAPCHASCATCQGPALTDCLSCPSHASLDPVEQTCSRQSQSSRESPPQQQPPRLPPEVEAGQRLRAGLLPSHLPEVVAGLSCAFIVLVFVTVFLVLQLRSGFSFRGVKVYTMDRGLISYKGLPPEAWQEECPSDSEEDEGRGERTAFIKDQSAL
# How it was run: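 Counterscreen measures cleavage of 2 microM BOC-RVRR-AMC, below its ~15 microM Km, by 5 nM full-length human furin at pH 7.0 after a 15-min compound preincubation. Inhibition derives from the 15-min fluorescence increase at 37C.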
# [3] = tested on: Zika virus NS2B-NS3 protease (unlinked complex); assay: Confirmatory screen GU AMC qHTS for Zika virus inhibitors (AID 1347153); also: nearly all actives have a fitted effect of over 70% in size
# How it was run: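 Unlinked NS2B-NS3 complex (25 nM) in 10 mM Tris-HCl pH 8.0, 0.01% Tween 20 preincubated 15 min with compound, then 10 microM Bz-Nle-KRR-AMC (Km 18.3 µM). Fluorescence change over 15 min, normalized, Hill-fitted.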
# [4] = tested on: Zika virus NS2B-NS3 protease (linked construct); assay: Confirmatory screen NINDS AMC qHTS for Zika virus inhibitors (AID 1347152);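 also: AMC fluorescence gain from cleaved Bz-Nle-KRR-AMC substrate over 15 min; top concentration of the series differs between compounds; nearly all actives have a fitted effect of over 70% in size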
# How it was run: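 Linked NS2B-NS3 protease, 1 nM, in 10 mM Tris-HCl pH 8.0, 0.01% Tween 20; compounds preincubated 15 min at room temperature. Nle-KRR-AMC 10 microM (Km 18.3 µM); 15-min fluorescence change (340/450 nm) fitted to 4-parameter Hill.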
# [5] = tested on: Zika virus NS2B-NS3 protease; assay: Primary screen GU AMC qHTS for Zika virus inhibitors (AID 1347154); also: nearly all actives have a fitted effect of over 70% in size
# How it was run: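 Fluorogenic AMC-substrate cleavage by noncovalent NS2B-NS3 protease complex (25 nM, pH 8.0 Tris buffer with Tween 20) followed for 15 minutes at room temperature (~20% conversion). Percent inhibition from ex340/em450 signal change, fitted by 4-parameter Hill equation.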
smiles,measurement,setting,value
O=C(Nc1ccc2[nH]ncc2c1)C1CCC1,Potency,[1],inactive
same,Potency,[2],inactive
Oc1ccc(C2CNCc3sccc32)cc1O (configuration not stated),Potency,[1],35.5 µM (active)
same,Potency,[2],inactive
O=C(c1cc(O)c(O)c([N+](=O)[O-])c1)c1ccccc1F,Potency,[1],56.2 µM (active)
same,Potency,Furin (Homo sapiens),inactive
same,Potency,[2],2.99 µM (active)
same,outcome,[3],inactive
C=C[C@H]1CN2CC[C@@H]1C[C@@H]2[C@@H](O)c1ccnc2ccc(OC)cc12,Potency,[1],56.2 µM (active)
same,Potency,[2],26.7 µM (active)
NC(CCCP(=O)(O)O)C(=O)O (configuration not stated),Potency,[1],inactive
same,Potency,[2],inactive
N#C/C(=C\c1ccc(-c2cc(Cl)ccc2Cl)o1)C(=O)Nc1cccc2ncccc12,Potency,[1],56.2 µM (active)
same,Potency,[2],26.7 µM (active)
CCCC(CCC)C(=O)OC1CC2CCC(C1)[N+]2(C)C (configuration not stated),Potency,[1],inactive
same,Potency,[2],inactive
Oc1cc2c(cc1O)CN(C(=S)NCCc1ccc(Cl)cc1)CCC2,Potency,[1],20 µM (active)
same,Potency,Furin (Homo sapiens),inactive
same,Potency,[2],23.8 µM (active)
same,Potency,[4],inactive
same,outcome,[3],inactive
same,Potency,[5],inactive
C#C[C@]1(O)CC[C@H]2[C@@H]3CCC4=Cc5oncc5CC4(C)[C@H]3CCC21C (some centres not stated),Potency,[1],inactive
same,Potency,[2],inactive
O=C(/C=C/c1ccc(O)c(O)c1)OCCc1ccccc1,Potency,[1],35.5 µM (active)
same,Potency,[2],6.7 µM (active)
COc1cccc(C(=O)NCCN2CCN(c3ccc(Cl)cc3)CC2)c1,Potency,[1],inactive
same,Potency,[2],inactive
COCCOc1cc2nc[nH]c(=O)c2cc1OCCOC,Potency,[1],inactive
same,Potency,[2],inactive
O=C(O)CCCC[C@@H]1CCSS1,Potency,[1],inactive
same,Potency,[2],inactive
Brc1cc2c(cc1[C@H]1Nc3ccccc3[C@H]3C=CC[C@H]31)OCO2,Potency,[1],inactive
same,Potency,[2],inactive
Nc1nc(OCC2CCCCC2)c2[nH]cnc2n1,Potency,[1],inactive
same,Potency,[2],inactive
Nc1ccn([C@H]2O[C@H](CO)[C@@H](O)C2(F)F)c(=O)n1,Potency,[1],inactive
same,Potency,[2],inactive
CC(C)Cc1ccc([C@H](C)C(=O)O)cc1,Potency,[1],inactive
same,Potency,[2],inactive
S=C(S)OC1CC2CC1C1CCCC21 (configuration not stated),Potency,[1],inactive
same,Potency,[2],inactive
CN(CCCOc1ccc(Cc2ccccc2)cc1)CCC(=O)O,Potency,[1],inactive
same,Potency,[2],inactive
CCNc1nc2c(ncn2[C@H]2C[C@H](O)[C@@H](CO)O2)c(=O)[nH]1,Potency,[1],inactive
same,Potency,[2],inactive
CC1(C)CCC=[N+]1[O-],Potency,[1],inactive
same,Potency,[2],inactive
CS(=O)(=O)c1ccc(-n2nc(C(F)(F)F)cc2-c2ccc(F)cc2)cc1,Potency,[1],inactive
same,Potency,[2],inactive
Cc1cc(NC2CCCCC2)nc(-n2nc(C)cc2C)n1,Potency,[1],inactive
same,Potency,[2],inactive
CO[C@H]1O[C@@H]2O[C@]3(C)CC[C@@H]4[C@@H](C)CC[C@H]([C@H]1C)[C@]24OO3,Potency,[1],inactive
same,Potency,[2],inactive
CC(=O)SCC[N+](C)(C)C,Potency,[1],inactive
same,Potency,[2],inactive
c1cnc2c(c1)ccc1cccnc12,Potency,[1],inactive
same,Potency,[2],inactive
CN1C2CCC1CC(OC(=O)C(O)c1ccccc1)C2 (configuration not stated),Potency,[1],inactive
same,Potency,[2],inactive
O=C(NOCC1CC1)c1cc(Br)c(F)c(F)c1Nc1ccc(I)cc1Cl,Potency,[1],inactive
same,Potency,Furin (Homo sapiens),inactive
same,Potency,[4],inactive
same,outcome,[3],inactive
O=C(CCSCc1ccco1)NNC(=O)N1Cc2ccccc2Oc2ccc(Cl)cc21,Potency,[1],inactive
same,Potency,[2],inactive
CN(C)C(N)=NCCC[C@H](N)C(=O)O,Potency,[1],inactive
same,Potency,[2],inactive
O=C(CCc1ccncc1)NNC(=O)N1Cc2ccccc2Oc2ccc(Cl)cc21,Potency,[1],inactive
same,Potency,[2],inactive
CC(C)NC[C@@H](O)c1ccc(O)c(O)c1,Potency,[1],50.1 µM (active)
same,Potency,[2],inactive
NCCCCC(=O)O,Potency,[1],inactive
same,Potency,[2],inactive
Nc1nc2ccc(Cl)cc2n2c(-c3ccccc3)nnc12,Potency,[1],inactive
same,Potency,[2],inactive
CC(C)c1cccc(C(C)C)c1N1C(=O)c2ccc(O)cc2C1=O,Potency,[1],inactive
same,Potency,[2],inactive
O=C(/C=C/c1ccc(O)cc1)c1ccc(O)cc1O,Potency,[1],44.7 µM (active)
same,Potency,[2],inactive
OCC1O[C@H](O)C(Cl)C(O)C1O (some centres not stated),Potency,[1],inactive
same,Potency,[2],inactive
NCCCCCCCCCCN,Potency,[1],inactive
same,Potency,[2],inactive
CCOC(=O)N1CCN(/[N+]([O-])=N/Oc2ccc([N+](=O)[O-])cc2[N+](=O)[O-])CC1,Potency,[1],28.2 µM (active)
same,Potency,[2],inactive
O=C(CCCCCN1CCN(c2ccccc2-c2ccccc2)CC1)NC1CCCc2ccccc21 (configuration not stated),Potency,[1],79.4 µM (active)
same,Potency,[2],23.8 µM (active)
CC1CN(S(=O)(=O)c2cccc3cnccc23)CCN1 (configuration not stated),Potency,[1],inactive
same,Potency,[2],inactive
CCNC(=O)[C@H]1O[C@@H](n2cnc3c(N)nc(NCCc4ccc(CCC(=O)O)cc4)nc32)[C@H](O)C1O (some centres not stated),Potency,[1],inactive
same,Potency,[2],inactive
